Experimental data published in PubChem BioAssay AID687016 (The Scripps Research Institute Molecular Screening Center, 2013).
Among all 370,000 compounds or so, about 2,800 (0.76%) were called active. This is one part of a sample in which actives are shown more often than they occur. A number with no mark means an inactive call. Cut-off read from the data, not from the text of the source: active = inhibition above about 21%; inactive = the rest.

The molecules below were run against E3 ubiquitin-protein ligase UHRF1 (Homo sapiens) (UniProt Q96T88) (assay: blockers of UHRF1 binding to methyl-oligo – biochemical, TR-FRET, human UHRF1, single concentration, counter-screen for MBD2 inhibitor project, primary screen (AID 687016;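 note: UHRF1 SRA domain binding a hemimethylated CpG hairpin DNA probe; 0% = median of test compound wells and 100% = reference inhibitor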)). Conditions: UHRF1 binding to methylated oligo, at 4.4 µM, active compounds read high.
E3 ubiquitin-protein ligase UHRF1 (Homo sapiens), sequence (Q96T88 whole entry, looked up, the tested form may be a part): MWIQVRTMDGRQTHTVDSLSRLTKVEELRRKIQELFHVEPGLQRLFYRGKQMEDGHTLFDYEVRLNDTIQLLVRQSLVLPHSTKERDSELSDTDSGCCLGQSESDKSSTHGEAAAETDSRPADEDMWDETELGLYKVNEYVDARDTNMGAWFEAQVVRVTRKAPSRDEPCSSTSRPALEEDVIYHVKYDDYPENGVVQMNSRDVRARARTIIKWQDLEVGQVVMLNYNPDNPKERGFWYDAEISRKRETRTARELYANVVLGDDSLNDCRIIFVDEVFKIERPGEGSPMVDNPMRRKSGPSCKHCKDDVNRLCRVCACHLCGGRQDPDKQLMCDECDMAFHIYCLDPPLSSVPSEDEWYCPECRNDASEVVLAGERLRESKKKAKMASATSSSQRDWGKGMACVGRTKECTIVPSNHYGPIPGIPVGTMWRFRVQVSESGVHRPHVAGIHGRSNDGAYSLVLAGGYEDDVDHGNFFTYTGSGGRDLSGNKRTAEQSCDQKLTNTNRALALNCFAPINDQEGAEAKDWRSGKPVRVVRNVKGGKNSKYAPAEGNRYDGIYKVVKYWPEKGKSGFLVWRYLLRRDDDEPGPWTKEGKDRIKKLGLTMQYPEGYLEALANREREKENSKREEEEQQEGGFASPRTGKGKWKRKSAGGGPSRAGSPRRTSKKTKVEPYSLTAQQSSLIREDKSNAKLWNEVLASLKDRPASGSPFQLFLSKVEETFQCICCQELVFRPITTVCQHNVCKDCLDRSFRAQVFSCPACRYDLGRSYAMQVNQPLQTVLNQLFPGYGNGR

Q: How did the inhibition turn out when `CC(=CCOc1ccc2ccc(=O)oc2c1)C1=CC(=O)C(C)(C)O1` was run?
A: The inhibition was 0.79%.

Q: `CN(C)CCCN=Cc1c(O)n(Cc2ccco2)c(=O)[nH]c1=O` was tested. Which inhibition did it give?
A: The inhibition was 0.23%.

Q: `NC(=O)Cn1cc(C(=O)c2ccccc2F)c2ccccc21` was tested. Which inhibition did it give?
A: Its inhibition is -1.97%.

Q: `CCOC(=O)[C@]12Cc3ccccc3[C@H]1N(C1CCCCC1)C(=O)c1cc(OC)ccc12` was tested. Which inhibition did it give?
A: Its inhibition is -1.33%.

Q: How did the inhibition turn out when `S=C(NCCc1ccccc1)N1Cc2cc(N3CCOCC3)ccc2-n2nncc2C1` was run?
A: The inhibition was -3.2%.

Q: With `CC(C)CN1CCN(Cc2ccccc2C(F)(F)F)CC1CCO` (stereo not given) as the molecule, how does the inhibition read?
A: The inhibition was -2.88%.

Q: With `CCOC(=O)C(O)(c1ccc(N=Cc2ccccc2O)c(C)c1)C(F)(F)F` (stereo not given) as the molecule, how does the inhibition read?
A: The inhibition was -1.83%.

Q: For `COc1ccc(N2C(=O)/C(=C/c3ccco3)C(=O)NC2=S)cc1`, which inhibition is on record?
A: The inhibition was 68.7% (active).

Q: With `CC(C)c1ccc(OCC(=O)N2CCCN(C)CC2)cc1` as the molecule, how does the inhibition read?
A: Its inhibition is -1.28%.

Q: For `Cc1cc(C=C2C(=O)NC(=O)NC2=O)c(C)n1-c1ccncc1`, which inhibition is on record?
A: Its inhibition is -7.92%.

Q: With `Cn1cc(C(=O)OCC(=O)N2CCCC2)c2ccccc21` as the molecule, how does the inhibition read?
A: Its inhibition is 73.7% (active).

Q: Which inhibition does the source give for `O=C1NC(=O)N(Cc2ccco2)C(=O)/C1=C\c1ccc(-c2ccc(F)cc2)o1` here?
A: The inhibition was 81.8% (active).

Q: With `Cc1ccnc(-n2c(C)cc(/C=C3\C(=O)NC(=S)N(C)C3=O)c2C)c1` as the molecule, how does the inhibition read?
A: The inhibition was 1.95%.

Q: `Cc1cc(/C=C2/C(=O)NC(=O)N(Cc3ccco3)C2=O)c(C)n1-c1ccc(C(=O)O)cc1` was tested. Which inhibition did it give?
A: The inhibition was 78.5% (active).

Q: Which inhibition does the source give for `CC(=O)Nc1ccccc1C(=O)OCC(=O)c1cccc2ccccc12` here?
A: The inhibition was 0.36%.

Q: Which inhibition does the source give for `CO[C@H]([C@H](C)/C=C/N(C)C=O)[C@@H](C)C(=O)CC[C@H](C)[C@H](O)[C@H](C)[C@H]1OC(=O)/C=C/C(C)=C/[C@H](O)[C@H](OC)C[C@@H]2C=CC[C@@H](C[C@H](OC)[C@@]3(CO3)[C@@H](OC)C[C@@H](OC)[C@@H]1C)O2` here?
A: Its inhibition is -2.95%.

Q: `Cc1ccccc1CCC[C@@H](CC1CCCCC1)CN(C)C(=O)Oc1ccccc1` was tested. Which inhibition did it give?
A: Its inhibition is -0.75%.

Q: Which inhibition does the source give for `COP(=O)(Sc1ccccc1)C(Cc1ccccc1)NC(=O)OCc1ccccc1` (stereo not given) here?
A: Its inhibition is -3.61%.

Q: How did the inhibition turn out when `O=C1C2CCN(CC2)C1(CO)CO` was run?
A: The inhibition was 0.15%.

Q: Which inhibition does the source give for `O=c1c2ccccc2nc(-c2ccc(Cl)cc2Cl)n1-c1ccncc1` here?
A: The inhibition was -0.96%.
